# PubChem BioAssay (NCI)
# About 79,000 compounds went through this panel and 15% of them were active in at least one assay; those are over-represented in the sample as a whole. Unmarked numbers belong to inactive results. The source made the active and inactive calls. Cut-off read from the data, not from the text of the source: active = growth inhibition above about 70%; inactive = the rest.
# Experiment: NCI Yeast Anticancer Drug Screen. Data for the mlh1 rad18 strain (AID 175)
# Settings: S. cerevisiae mlh1 rad18 strain growth inhibition; at 50.0 µM; active compounds read high
# How it was run: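 Cells of a genetically altered yeast strain, deficient in DNA damage repair, were treated with compound. Their growth was then compared with that of vehicle-treated cultures to give inhibition.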
row,Structure (SMILES),growth inhibition
1,CC(C)c1ccc2c(c1)CC[C@@H]1[C@](C)(CO)CCC[C@]21C,97.3% (active)
2,O=c1c2ccccc2ncn1Cc1ccccc1[N+](=O)[O-],-6.15%
3,O=C(NO)C(=O)Nc1cc(Cl)ccc1Cl,77.7% (active)
4,CCCCCCCCCCCCOC(=O)C[n+]1cccc(C(=O)Nc2ccccc2)c1,99.2% (active)
5,O=C1C=CC(=O)c2ccc(=O)ccc21,51.2%
6,Cn1c(=O)nc2n(-c3ccc(Cl)cc3)c3cc(Cl)ccc3nc-2c1=O,77% (active)
7,Clc1ccc(CN2COc3c(ccc4ccccc34)C2)cc1,59%
8,C1CCN(c2nc(N3CCOCC3)c3[nH]c(N4CCCCC4)nc3n2)CC1,36.5%
9,O=C1c2ccccc2-c2cc([N+](=O)[O-])c([N+](=O)[O-])cc21,98.3% (active)
10,CCC[CH2][Sn]([CH2]CCC)([O]C(=O)Cc1ccc(F)cc1)[O]C(=O)Cc1ccc(F)cc1,76.2% (active)
11,ClCc1ccc2oc3ccccc3c2c1,68.6%
12,O=C1Oc2ccccc2C(=O)/C1=C/N1C(=O)/C(=C/c2ccc([N+](=O)[O-])cc2)SC1=S,86.3% (active)
13,COC1=CC(=O)c2ncc(Cl)cc2C1=O,98.3% (active)
14,CN(C)c1ccc(C(c2ccc(N(C)C)cc2)c2ccc3c(c2)OCO3)cc1,91.6% (active)
15,CC(C)(C)OC(=O)CSC#N,55.5%
16,CN=c1ss/c(=N\C(=S)N(C)C)n1-c1ccccc1,-22.5%
17,CCCCCCCCCCCCCCCBr,92.8% (active)
18,O=c1c2ccccc2[nH]c2c1[nH]c1ccccc12,19.9%
19,COc1cc(/C=C/c2cc[n+](C)cc2)ccc1O,-8.35%
20,COc1cc(C2c3cc4c(cc3C(OC3CCCCO3)C3COC(=O)C23)OCO4)cc(OC)c1OC (centres undefined),33.9%

row,Structure (SMILES),growth inhibition
1,O=S(=O)(N/N=C/c1ccc(Cl)cc1Cl)c1ccccc1,14%
2,Cc1ccc(C(=O)/C(Cl)=N/O)cc1,98.5% (active)
3,Cc1ccnc(NS(=O)(=O)c2ccc(N=Cc3c4ccccc4nc4cc(Cl)ccc34)cc2)n1,99.3% (active)
4,COc1cc(CCN=Cc2cc(Cl)cc(Cl)c2O)c([N+](=O)[O-])cc1OC,62.6%
5,COc1ccc(C(C)c2cc3c(cc2OC/C(C)=N/NC(N)=O)OCO3)cc1 (centres undefined),90.3% (active)
6,C/C(CCC1CCc2ccccc2C1)=N\NC(N)=O (centres undefined),-6.5%
7,Cc1nc(C(N)=S)sc1C(=O)CC(=O)C(=O)Nc1nc2ccccc2[nH]1,-42.5%
8,Clc1ccc([O][In]([O]c2ccc(Cl)cn2)[O]c2ccc(Cl)cn2)nc1,53.8%
9,Cc1ccc(S(=O)(=O)C(=S)Sc2ccccc2)cc1,79.8% (active)
10,Fc1ccc2[nH]ccc2c1,49.3%
11,C(=C/c1ccccc1)/C=N/Nc1ccccc1,2.35%
12,O=S1(=O)CC2C1C1(Cl)OC2(Cl)c2ccccc21 (centres undefined),27.6%
13,CCCNC(=O)C(=O)NNc1ccccc1,90.1% (active)
14,C/C(=N/O)c1cccc(C(F)(F)F)c1,19.2%
15,COC1=CC(=O)c2c(O)c3c(c(O)c2C1=O)OC1(Oc2c(cc4cc(C)oc(=O)c4c2O)CC1O)C3O (centres undefined),91% (active)
16,CC(C)C1/C(=N/O)CC(c2ccccc2)N(N=O)C1c1ccccc1 (centres undefined),90.3% (active)
17,Cc1c(N)nc(C2CC(=O)N2CC(N)C(N)=O)nc1C(=O)NC(C(=O)NC(C)C(O)C(C)C(=O)NC(C(=O)NCCc1nc(-c2nc(C(=O)NCCCNC3CCCC3)cs2)cs1)C(C)O)C(OC1OC(CO)C(O)C(O)C1OC1OC(CO)C(O)C(OC(N)=O)C1O)c1cnc[nH]1 (centres undefined),92% (active)
18,CCOC(=O)C1(Br)CCN(S(=O)(=O)c2ccc(C)cc2)c2ccccc2C1=O (centres undefined),98.4% (active)
19,O=C(C[n+]1ccccc1)c1ccc2ccc3ccc(Cl)cc3c2c1,72.5% (active)
